Common to all, as to assay: DAPPL (digital affinity profiling via proximity ligation, sequencing); 10 mM Tris-HCl pH 7.5, 50 mM NaCl, 1 mM DTT, 4% glycerol, room temperature, 30 min; GST-TFs on glutathione beads, 16-mer random dsDNA library, 0.1% formaldehyde crosslink after washing; high values mean tight binding
Test [1] deals with T1, FLI1 (Homo sapiens, UniProt Q01543 1-452).
T1 sequence: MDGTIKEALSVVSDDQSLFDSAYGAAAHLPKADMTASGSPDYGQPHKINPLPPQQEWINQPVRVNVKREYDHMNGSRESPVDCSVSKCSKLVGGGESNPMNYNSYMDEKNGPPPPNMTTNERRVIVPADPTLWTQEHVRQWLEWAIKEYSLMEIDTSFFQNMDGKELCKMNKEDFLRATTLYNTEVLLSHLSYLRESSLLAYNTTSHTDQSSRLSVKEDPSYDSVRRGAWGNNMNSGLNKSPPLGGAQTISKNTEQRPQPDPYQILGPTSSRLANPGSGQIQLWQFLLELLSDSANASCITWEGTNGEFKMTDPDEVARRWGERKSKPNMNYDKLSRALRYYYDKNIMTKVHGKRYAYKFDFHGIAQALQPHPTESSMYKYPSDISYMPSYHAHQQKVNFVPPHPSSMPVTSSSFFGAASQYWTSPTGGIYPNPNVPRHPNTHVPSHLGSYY
To be noted: protein: recombinant; tags: N-terminal GST; dsDNA, one strand shown. Summed up: (§1)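 Each value of binding signal is a hexamer's read frequency for a factor divided by the same hexamer's frequency in the tag-only sample. Barcoded, bead-captured GST fusions of human transcription factors made in yeast were pooled with that sample and incubated with 200 nmole of a random double-stranded 16-mer DNA library in Tris/NaCl/DTT/glycerol buffer at room temperature for 30 min. Washing, 0.1% formaldehyde crosslinking, proximity ligation, PCR and Illumina NextSeq500 sequencing followed.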

Test [2] deals with T2, ELK1 (Homo sapiens, UniProt P19419 1-428).
T2 sequence: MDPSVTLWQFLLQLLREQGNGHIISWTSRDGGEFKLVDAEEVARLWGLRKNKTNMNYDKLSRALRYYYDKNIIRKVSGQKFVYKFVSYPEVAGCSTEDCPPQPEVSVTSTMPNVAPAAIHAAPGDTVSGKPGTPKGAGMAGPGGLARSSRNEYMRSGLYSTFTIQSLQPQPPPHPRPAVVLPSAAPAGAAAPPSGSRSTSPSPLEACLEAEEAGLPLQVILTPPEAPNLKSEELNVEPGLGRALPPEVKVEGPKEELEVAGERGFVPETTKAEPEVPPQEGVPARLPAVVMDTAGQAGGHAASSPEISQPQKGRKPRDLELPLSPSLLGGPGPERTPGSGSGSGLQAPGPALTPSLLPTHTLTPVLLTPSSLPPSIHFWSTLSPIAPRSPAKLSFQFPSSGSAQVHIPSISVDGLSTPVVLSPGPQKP
To be noted: protein: recombinant; tags: N-terminal GST; dsDNA, one strand shown. Summed up:
as §1

Test [3] has as its target T3, GABPA (Homo sapiens, UniProt Q06546 1-454).
T3 sequence: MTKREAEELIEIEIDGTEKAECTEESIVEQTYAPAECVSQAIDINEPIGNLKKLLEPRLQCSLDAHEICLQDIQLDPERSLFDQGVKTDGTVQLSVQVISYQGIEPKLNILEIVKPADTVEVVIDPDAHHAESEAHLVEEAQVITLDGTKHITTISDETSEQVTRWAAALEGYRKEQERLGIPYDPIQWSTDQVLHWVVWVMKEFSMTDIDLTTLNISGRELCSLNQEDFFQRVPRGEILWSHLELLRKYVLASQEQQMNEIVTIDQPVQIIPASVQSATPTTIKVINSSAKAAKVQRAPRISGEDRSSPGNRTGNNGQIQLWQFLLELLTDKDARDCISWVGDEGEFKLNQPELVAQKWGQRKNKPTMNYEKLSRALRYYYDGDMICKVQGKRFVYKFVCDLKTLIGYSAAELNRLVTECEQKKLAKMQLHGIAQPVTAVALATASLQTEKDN
To be noted: protein: recombinant; tags: N-terminal GST; dsDNA, one strand shown. Summed up: as §1

In test [4] the target is T4, ERG (Homo sapiens, UniProt P11308 1-479).
T4 sequence: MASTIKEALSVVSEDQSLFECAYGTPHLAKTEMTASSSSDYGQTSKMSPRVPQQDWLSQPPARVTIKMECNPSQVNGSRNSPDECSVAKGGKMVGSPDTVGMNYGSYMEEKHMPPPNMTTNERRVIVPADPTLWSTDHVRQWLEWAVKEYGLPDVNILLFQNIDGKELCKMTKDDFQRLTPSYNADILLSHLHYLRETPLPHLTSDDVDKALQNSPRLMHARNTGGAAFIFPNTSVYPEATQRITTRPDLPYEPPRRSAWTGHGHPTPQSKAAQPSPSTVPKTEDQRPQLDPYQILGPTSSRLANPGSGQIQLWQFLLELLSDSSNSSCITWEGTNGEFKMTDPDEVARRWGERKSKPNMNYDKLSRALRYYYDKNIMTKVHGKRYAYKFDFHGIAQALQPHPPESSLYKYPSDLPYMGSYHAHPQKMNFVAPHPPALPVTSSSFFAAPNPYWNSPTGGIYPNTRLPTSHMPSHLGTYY
To be noted: protein: recombinant; tags: N-terminal GST; dsDNA, one strand shown. Summed up:
as §1

Test [5] addresses ELF1 (Homo sapiens, UniProt P32519 1-619). To be noted: protein: recombinant; tags: N-terminal GST; dsDNA, one strand shown. In short, it runs like this:
as §1

Test [6] concerns the target T5, EHF (Homo sapiens, UniProt Q9NZC4 1-300).
T5 sequence: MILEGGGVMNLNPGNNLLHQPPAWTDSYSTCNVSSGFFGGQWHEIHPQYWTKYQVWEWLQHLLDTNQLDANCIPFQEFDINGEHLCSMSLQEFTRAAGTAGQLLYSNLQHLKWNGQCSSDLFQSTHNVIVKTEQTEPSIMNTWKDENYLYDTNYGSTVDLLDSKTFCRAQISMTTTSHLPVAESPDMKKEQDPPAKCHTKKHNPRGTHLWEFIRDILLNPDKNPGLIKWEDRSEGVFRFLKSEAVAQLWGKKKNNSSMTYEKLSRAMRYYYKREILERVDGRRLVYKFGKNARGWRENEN
To be noted: protein: recombinant; tags: N-terminal GST; dsDNA, one strand shown. In short, it runs like this: as §1

Test [7] has as its target SPI1 (Homo sapiens, UniProt P17947 1-270). To be noted: protein: recombinant; tags: N-terminal GST; dsDNA, one strand shown. In short, it runs like this: as §1
Test [8] has as its target SPIB (Homo sapiens, UniProt Q01892 1-262). To be noted: protein: recombinant; tags: N-terminal GST; dsDNA, one strand shown. In short, it runs like this:
as §1

In test [9] the target is T6, ELK3 (Homo sapiens, UniProt P41970 1-407).
T6 sequence: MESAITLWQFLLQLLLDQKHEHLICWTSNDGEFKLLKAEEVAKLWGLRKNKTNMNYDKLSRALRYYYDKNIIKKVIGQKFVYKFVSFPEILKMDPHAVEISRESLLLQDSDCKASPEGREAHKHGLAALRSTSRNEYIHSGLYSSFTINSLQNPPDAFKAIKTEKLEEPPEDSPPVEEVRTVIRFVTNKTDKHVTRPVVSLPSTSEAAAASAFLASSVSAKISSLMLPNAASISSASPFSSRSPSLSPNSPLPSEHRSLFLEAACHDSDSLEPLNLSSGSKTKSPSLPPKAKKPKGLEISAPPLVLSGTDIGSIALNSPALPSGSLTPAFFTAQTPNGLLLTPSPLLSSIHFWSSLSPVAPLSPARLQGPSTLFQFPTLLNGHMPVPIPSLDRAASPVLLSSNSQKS
To be noted: protein: recombinant; tags: N-terminal GST; dsDNA, one strand shown. Summed up: as §1

In test [10] the target is T7, FEV (Homo sapiens, UniProt Q99581 1-238).
T7 sequence: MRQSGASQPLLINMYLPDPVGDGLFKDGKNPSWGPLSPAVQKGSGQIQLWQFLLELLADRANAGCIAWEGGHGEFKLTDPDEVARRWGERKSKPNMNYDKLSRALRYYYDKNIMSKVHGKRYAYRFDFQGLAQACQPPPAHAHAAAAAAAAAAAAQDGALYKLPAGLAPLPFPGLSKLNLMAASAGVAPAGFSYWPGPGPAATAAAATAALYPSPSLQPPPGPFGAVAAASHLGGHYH
To be noted: protein: recombinant; tags: N-terminal GST; dsDNA, one strand shown. Summed up:
as §1

Test [11] addresses ETV5 (Homo sapiens, UniProt P41161 1-510). To be noted: protein: recombinant; tags: N-terminal GST; dsDNA, one strand shown. Summed up: as §1
Test [12] deals with HSF1 (Homo sapiens, UniProt Q00613 1-529). To be noted: protein: recombinant; tags: N-terminal GST; chain copies: 3; dsDNA, one strand shown. Summed up:
as §1

In test [13] the target is ELF4 (Homo sapiens, UniProt Q99607 1-663). To be noted: protein: recombinant; tags: N-terminal GST; dsDNA, one strand shown. Summed up: as §1
Test [14] addresses T8, ELK4 (Homo sapiens, UniProt P28324-2 1-405).
T8 sequence: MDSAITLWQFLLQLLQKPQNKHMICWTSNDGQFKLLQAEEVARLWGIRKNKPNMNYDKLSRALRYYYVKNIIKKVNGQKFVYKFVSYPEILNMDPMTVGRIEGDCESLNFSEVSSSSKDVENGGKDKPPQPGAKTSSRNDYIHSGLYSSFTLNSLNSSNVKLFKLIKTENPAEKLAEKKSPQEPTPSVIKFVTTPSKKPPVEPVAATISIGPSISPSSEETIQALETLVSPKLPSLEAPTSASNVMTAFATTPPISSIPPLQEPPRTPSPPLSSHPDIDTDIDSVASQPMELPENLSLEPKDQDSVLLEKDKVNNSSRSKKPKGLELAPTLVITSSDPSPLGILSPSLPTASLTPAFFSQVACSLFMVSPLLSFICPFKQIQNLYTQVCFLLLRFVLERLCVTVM
To be noted: protein: recombinant; tags: N-terminal GST; dsDNA, one strand shown. In short, it runs like this: as §1

For test [15], the target named is T9, ETV2 (Homo sapiens, UniProt O00321 1-342).
T9 sequence: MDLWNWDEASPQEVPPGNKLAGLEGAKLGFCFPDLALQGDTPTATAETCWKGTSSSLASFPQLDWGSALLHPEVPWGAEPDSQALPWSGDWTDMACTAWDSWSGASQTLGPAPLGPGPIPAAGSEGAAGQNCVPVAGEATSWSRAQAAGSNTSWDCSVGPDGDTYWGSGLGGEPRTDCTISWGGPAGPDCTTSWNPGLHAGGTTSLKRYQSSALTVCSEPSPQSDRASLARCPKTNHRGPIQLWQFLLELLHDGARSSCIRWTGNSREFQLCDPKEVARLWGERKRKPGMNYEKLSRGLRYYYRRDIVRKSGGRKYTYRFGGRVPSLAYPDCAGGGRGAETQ
To be noted: protein: recombinant; tags: N-terminal GST; dsDNA, one strand shown. Summed up: as §1

Test [16] deals with T10, ELF3 (Homo sapiens, UniProt P78545 1-371).
T10 sequence: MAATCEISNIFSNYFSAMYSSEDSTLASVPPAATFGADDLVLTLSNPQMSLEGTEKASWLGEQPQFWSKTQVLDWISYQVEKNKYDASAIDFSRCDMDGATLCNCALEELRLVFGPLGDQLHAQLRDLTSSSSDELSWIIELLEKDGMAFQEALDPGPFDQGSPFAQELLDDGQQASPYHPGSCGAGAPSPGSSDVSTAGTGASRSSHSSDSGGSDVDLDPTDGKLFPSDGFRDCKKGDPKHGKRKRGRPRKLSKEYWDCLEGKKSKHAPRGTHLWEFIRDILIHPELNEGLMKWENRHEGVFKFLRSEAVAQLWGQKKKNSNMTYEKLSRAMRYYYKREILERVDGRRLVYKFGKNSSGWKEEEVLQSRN
To be noted: protein: recombinant; tags: N-terminal GST; dsDNA, one strand shown. Summed up: as §1

Test [17] deals with CRX (Homo sapiens, UniProt O43186 1-299). To be noted: protein: recombinant; tags: N-terminal GST; dsDNA, one strand shown. In short, it runs like this:
as §1

The target of test [18] is ETV1 (Homo sapiens, UniProt P50549 1-477). To be noted: protein: recombinant; tags: N-terminal GST; dsDNA, one strand shown. Summed up: as §1
Chain of ETV1 (P50549 whole entry): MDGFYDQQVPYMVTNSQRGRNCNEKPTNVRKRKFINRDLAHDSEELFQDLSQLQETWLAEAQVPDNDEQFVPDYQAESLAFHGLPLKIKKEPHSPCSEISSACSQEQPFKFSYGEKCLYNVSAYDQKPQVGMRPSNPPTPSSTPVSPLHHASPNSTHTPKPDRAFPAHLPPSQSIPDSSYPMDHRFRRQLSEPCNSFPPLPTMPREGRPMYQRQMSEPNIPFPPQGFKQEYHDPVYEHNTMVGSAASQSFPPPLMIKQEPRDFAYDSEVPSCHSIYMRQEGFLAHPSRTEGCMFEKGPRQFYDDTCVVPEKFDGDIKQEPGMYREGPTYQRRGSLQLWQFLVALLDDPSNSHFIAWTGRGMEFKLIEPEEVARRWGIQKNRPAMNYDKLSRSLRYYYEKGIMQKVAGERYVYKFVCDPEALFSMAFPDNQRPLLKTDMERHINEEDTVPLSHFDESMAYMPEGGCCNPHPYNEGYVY

Chain of ELF4 (Q99607 whole entry): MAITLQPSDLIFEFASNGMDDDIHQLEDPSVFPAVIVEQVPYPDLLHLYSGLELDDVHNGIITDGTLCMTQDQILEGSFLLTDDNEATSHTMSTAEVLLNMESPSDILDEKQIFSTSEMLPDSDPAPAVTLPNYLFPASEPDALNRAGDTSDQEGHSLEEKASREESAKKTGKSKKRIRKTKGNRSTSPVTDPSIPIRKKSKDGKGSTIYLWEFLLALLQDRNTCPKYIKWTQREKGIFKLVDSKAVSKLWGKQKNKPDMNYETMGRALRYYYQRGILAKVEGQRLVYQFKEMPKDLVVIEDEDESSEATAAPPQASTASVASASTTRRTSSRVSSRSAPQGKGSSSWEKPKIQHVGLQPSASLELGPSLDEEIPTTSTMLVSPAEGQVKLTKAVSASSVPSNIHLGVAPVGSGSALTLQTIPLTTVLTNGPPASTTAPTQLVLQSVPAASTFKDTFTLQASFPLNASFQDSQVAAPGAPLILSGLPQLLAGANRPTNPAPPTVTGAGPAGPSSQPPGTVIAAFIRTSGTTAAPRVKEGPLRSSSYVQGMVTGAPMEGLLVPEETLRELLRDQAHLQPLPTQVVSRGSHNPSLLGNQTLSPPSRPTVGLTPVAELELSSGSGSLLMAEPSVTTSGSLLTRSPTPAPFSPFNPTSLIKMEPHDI
Chain of ELF1 (P32519 whole entry): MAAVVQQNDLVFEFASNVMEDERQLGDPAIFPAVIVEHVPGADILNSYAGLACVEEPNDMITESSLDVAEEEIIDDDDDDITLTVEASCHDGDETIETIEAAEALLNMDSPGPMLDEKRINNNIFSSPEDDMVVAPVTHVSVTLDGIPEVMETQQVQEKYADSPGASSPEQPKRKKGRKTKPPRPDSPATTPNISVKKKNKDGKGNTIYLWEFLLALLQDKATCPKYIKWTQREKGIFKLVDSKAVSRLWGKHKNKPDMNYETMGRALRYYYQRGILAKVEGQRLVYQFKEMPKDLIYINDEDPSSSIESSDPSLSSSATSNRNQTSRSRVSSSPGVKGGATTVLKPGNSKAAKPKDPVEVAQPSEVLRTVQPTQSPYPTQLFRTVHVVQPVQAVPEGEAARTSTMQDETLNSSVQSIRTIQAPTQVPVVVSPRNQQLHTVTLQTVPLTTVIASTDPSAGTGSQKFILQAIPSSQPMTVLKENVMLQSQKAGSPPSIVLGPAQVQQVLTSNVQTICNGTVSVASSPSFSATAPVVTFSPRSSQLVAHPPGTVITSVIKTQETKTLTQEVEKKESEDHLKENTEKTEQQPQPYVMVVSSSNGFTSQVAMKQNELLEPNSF
Chain of SPIB (Q01892 whole entry): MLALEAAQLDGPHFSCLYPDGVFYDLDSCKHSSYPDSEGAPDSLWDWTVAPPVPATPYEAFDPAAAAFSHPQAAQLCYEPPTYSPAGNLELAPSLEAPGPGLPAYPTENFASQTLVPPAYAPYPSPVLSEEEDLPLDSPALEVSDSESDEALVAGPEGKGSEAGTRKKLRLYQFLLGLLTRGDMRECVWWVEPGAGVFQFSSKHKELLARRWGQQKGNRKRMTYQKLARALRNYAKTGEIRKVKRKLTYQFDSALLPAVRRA
Chain of ETV5 (P41161 whole entry): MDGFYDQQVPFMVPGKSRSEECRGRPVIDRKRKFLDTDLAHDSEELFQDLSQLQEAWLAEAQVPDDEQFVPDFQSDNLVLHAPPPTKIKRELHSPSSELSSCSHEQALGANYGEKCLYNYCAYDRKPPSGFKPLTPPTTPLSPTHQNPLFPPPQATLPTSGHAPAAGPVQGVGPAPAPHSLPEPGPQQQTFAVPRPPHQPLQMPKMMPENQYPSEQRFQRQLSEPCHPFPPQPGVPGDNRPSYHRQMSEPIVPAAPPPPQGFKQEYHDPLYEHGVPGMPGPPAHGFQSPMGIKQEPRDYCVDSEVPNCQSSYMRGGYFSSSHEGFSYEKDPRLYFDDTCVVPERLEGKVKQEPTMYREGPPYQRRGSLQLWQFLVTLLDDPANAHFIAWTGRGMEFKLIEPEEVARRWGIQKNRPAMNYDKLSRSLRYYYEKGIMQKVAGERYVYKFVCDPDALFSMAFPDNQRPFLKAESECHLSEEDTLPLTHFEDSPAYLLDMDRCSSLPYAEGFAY
Chain of CRX (O43186 whole entry): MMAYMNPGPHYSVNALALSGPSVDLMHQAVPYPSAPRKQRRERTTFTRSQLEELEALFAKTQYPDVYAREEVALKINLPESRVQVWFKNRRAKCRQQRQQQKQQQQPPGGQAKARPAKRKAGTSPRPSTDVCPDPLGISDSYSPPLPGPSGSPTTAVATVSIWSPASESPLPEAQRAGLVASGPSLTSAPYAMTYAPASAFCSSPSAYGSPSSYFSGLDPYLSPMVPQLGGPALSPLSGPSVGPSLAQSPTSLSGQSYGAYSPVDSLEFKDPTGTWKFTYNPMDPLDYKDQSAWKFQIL
Chain of HSF1 (Q00613 whole entry): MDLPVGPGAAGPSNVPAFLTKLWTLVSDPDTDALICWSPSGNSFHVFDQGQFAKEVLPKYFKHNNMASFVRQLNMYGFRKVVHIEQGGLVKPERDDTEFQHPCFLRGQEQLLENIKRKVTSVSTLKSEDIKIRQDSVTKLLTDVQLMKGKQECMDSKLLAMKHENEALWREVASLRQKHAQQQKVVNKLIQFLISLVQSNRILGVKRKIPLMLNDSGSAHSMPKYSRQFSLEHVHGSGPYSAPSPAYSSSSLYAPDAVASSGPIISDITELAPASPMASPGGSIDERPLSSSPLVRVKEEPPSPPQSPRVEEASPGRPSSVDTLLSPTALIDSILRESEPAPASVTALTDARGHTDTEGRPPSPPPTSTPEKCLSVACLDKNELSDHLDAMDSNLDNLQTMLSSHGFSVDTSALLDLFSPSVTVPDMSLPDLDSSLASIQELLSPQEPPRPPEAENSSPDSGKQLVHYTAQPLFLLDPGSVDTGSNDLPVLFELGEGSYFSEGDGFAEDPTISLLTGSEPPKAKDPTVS

As for CTAGTA, the binding signal in test [1] is 1.08 fold enrichment (6-mer frequency, TF over GST control); in [2], 1.03 fold enrichment (6-mer frequency, TF over GST control); in [3] it was 1.08 fold enrichment (6-mer frequency, TF over GST control); in test [4] it was 1.06 fold enrichment (6-mer frequency, TF over GST control); in test [5], 1.15 fold enrichment (6-mer frequency, TF over GST control); in test [6], 1.08 fold enrichment (6-mer frequency, TF over GST control). In addition, the binding signal in test [7] is 1.13 fold enrichment (6-mer frequency, TF over GST control); in test [8], 1.1 fold enrichment (6-mer frequency, TF over GST control); in [9], 1.17 fold enrichment (6-mer frequency, TF over GST control); in test [10], 1.04 fold enrichment (6-mer frequency, TF over GST control); in [11], 1.08 fold enrichment (6-mer frequency, TF over GST control); in test [12] it was 1.86 fold enrichment (6-mer frequency, TF over GST control). In addition, the binding signal was 1.07 fold enrichment (6-mer frequency, TF over GST control) in test [13]; 1.09 fold enrichment (6-mer frequency, TF over GST control) in [14]; 1.1 fold enrichment (6-mer frequency, TF over GST control) in test [15]; 1.18 fold enrichment (6-mer frequency, TF over GST control) in test [16]; 1.38 fold enrichment (6-mer frequency, TF over GST control) in test [17]; 1.04 fold enrichment (6-mer frequency, TF over GST control) in test [18].

These data come from publication PMC7862700, “An all-to-all approach to the identification of sequence-specific readers for epigenetic DNA modifications on cytosine”.
